Assay outcomes from PubChem.
This is a sample that favours compounds with a hit; in the whole collection about 15% have one here.
DT40 TDP1 CPT – growth inhibition of DT40 Tdp1-/-;hTDP1 cells with camptothecin (screen for TDP1 inhibitors). hit rate 12% among 420,000. chicken DT40 Tdp1-/-;hTDP1 cells + 20 nM CPT, ATP luminescence, 48 h. Potency, µM (series often up to 46.2 µM), hits mostly inhibitors; also: nearly all actives have a fitted effect of over 55% in size
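Cell growth measured by CellTiter-Glo luminescence after a minimum 48 h, 37 C compound exposure with 20 nM CPT in Tdp1-knockout DT40 cells stably expressing hTDP1, seeded 400/well; qHTS titration format.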
VP16 counter – counter-screen for ROR gamma inhibitors: Gal4-VP16 reporter. Drosophila S2 Gal4-VP16 UAS-luciferase, luminescence, 20 h. Potency, µM (doses to about 53.6 µM), hits mostly inhibitors. hit rate 3.5% among 310,000. AID 2546;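 also: Gal4-VP16 expression switched on by copper sulfate through the metallothionein promoter; nearly all actives have a fitted effect of over 50% in size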
RORgamma inh – blocks mouse ROR gamma transcriptional activity; P51450; Drosophila S2 Gal4-RORgamma UAS-luciferase reporter, 20 h; Potency, µM (titrated, usually from 53.6 µM), actives largely listed as inhibitors; hit rate 5.4% among 310,000; also: nearly all actives have a fitted effect of over 60% in size
Target sequence (P51450 whole entry, looked up, the tested form may be a part): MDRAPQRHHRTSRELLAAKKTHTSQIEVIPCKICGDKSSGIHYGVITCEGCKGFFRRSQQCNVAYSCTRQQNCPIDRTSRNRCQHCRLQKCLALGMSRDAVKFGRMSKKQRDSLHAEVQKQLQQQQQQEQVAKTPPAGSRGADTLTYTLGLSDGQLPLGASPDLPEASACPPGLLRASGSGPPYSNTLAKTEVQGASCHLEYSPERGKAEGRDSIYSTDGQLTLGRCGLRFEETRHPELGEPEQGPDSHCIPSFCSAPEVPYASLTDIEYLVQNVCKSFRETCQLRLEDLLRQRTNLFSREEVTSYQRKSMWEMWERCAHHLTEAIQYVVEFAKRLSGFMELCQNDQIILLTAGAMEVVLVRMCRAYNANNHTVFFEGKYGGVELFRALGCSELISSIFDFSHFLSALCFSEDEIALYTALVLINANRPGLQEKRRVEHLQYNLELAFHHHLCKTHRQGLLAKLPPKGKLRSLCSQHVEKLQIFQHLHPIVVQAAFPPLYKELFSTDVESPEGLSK
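Read-out: Photinus luciferase luminescence; inhibitors lower reporter signal. Insect Schneider cells with Gal4-ROR gamma fusion under metallothionein promoter, UAS reporter; 700 uM final copper sulfate induction, 20 hr, ambient temperature.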
ELG1 DNA repair – inhibitors of ELG1-dependent DNA repair in HEK293T cells | hit rate 2.3% among 330,000 | HEK293T ELG1-luciferase reporter, luminescence, 16 h; DNA damage induced by 5-fluorouridine | Potency, µM (doses to about 46.1 µM), hits mostly inhibitors; also: nearly all actives have a fitted effect of over 55% in size
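Reporter activity after DNA damage by 5-fluorouridine is monitored. Compound-treated cells incubate 16 hr at 37 °C, then ONE-Glo is added for 30 min before luminescence reading.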
12-LOX inh – blocks human arachidonate 12S-lipoxygenase; P18054; purified 12hLO, xylenol orange hydroperoxide absorbance; Potency, µM (doses to about 108 µM), actives largely listed as inhibitors; hit rate 1.1% among 580,000; AID 1671190
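Purified human 12hLO (150 nM final) in 25 mM Hepes, 0.01% Triton X-100, pH 7.0 was preincubated 15 min at room temperature with compound. Then 40 uM arachidonic acid was added, 30 min. Hydroperoxide was read by Fe-XO absorbance ratio 573/405 nm.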
TDP1 cell noCPT – qHTS for Inhibitors of human tyrosyl-DNA phosphodiesterase 1 (TDP1): qHTS in cells in absence of CPT; Potency, µM (titrated, usually from 46.2 µM), hits mostly inhibitors; DT40 Tdp1-/- hTDP1 cells, no CPT, ATP luminescence, 48 h; AID 686978, 2013; hit rate 15% among 420,000; also: nearly all actives have a fitted effect of over 55% in size
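Stably hTDP1-transfected Tdp1-null chicken DT40 cells were treated with library compounds minus camptothecin and grown for at least 48 hr at 37 °C, after which cellular ATP was quantified by luminescence.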
A number is an active result; . = inactive; ? = inconclusive; / = no result given; [ ] = remark or other dose. Calls follow the shape of the dose curve; as a rule, active = well fitted curve in the direction sought with a large enough effect; inconclusive = small, poorly fitted or top-dose-only effect, or another doubt; inactive = no such curve, though single readings can be large; an effect the other way counts as inactive or inconclusive.

SMILES	DT40 TDP1 CPT	VP16 counter	RORgamma inh	ELG1 DNA repair	12-LOX inh	TDP1 cell noCPT
COc1ccc2[nH]c(=O)c(C(c3nnnn3C(C)(C)C)N(Cc3ccco3)CC3CCCO3)cc2c1 (configuration not stated)	.	.	.	.	.	.
Cc1nn(-c2ccccn2)c2c1C(=O)C(Br)CC2 (configuration not stated)	5.17µM	.	.	.	/	3.66µM
Cc1ncoc1C(=O)N1CCC2(CC1)CC(N(Cc1ccc(F)cc1)C1CC1)CCO2 (configuration not stated)	/	/	/	/	.	/
CCOc1ccc2cc(/C=C/C(=O)c3ccco3)c(Cl)nc2c1	?	?	?	?	.	21µM
CCOC(=O)C1=C[C@@H](c2ccccc2)N(S(=O)(=O)c2ccc(C)cc2)[C@H]1c1cccc(Cl)c1	?	/	/	/	.	23µM
COc1nc(N)nc2c1ncn2C1OC(CO)CC1O (configuration not stated)	1.03µM	/	/	/	.	1.46µM
CN1CCN(c2ccccc2NC(=O)c2cccc([N+](=O)[O-])c2)CC1	.	.	.	.	.	.
Clc1nc(NCc2cccs2)c2[nH]cnc2n1	12.6µM	/	/	/	/	11.2µM
CC(=O)c1ccc(S(=O)(=O)NC2CC(=O)N(c3ccc(Cl)cc3)C2)cc1 (configuration not stated)	?	/	/	?	.	13µM
N=c1ccn(Cc2ccccc2Cl)cc1	5.17µM	.	.	.	.	4.61µM
Cc1ccc(CN2CCC3(CC2)Cc2ccccc2CNC3=O)cc1C	/	/	/	/	.[6.33 µM]	/
COc1ccc2nc(C)c(C(=O)N(C)CC34CC5CC(CC(C5)C3)C4)cc2c1	/	/	/	/	.	/
Clc1cc(Cl)cc(NC2CNC2)c1	/	/	/	/	.[12.5 µM]	/
Cc1onc(-c2c(Cl)cccc2Cl)c1C(=O)N/N=C(\N)COc1ccc(Cl)cc1	5.2µM	0.5µM	0.45µM	?	?	5.2µM
CCCNC(=O)NCCc1c(C)[nH]c2ccccc12	.	.	.	.	.	.
CC1(C(=O)Nc2cccc(C(F)(F)F)c2)Cc2c(-c3cccc(C(F)(F)F)c3)ccnc2O1 (configuration not stated)	?	/	/	/	.	?
CC(C)(C)NC(=O)C(c1ccc(-c2ccccc2)cc1)n1c(=O)c(-c2ccccc2)nc2ccccc21 (configuration not stated)	?	/	/	/	.	?
O=C(Nc1ccccc1-c1ccccc1)c1cccc(F)c1	/	/	/	/	.	/
Cc1ccc2c(CC(=O)NCc3ccco3)coc2c1C	13µM	.	?	?	.	11.6µM
Cc1cccc(C(=O)OCC(=O)Nc2ccccc2N2CCCC2=O)c1O	/	/	/	/	.	/
O=C(COc1ncnc2c1cnn2-c1ccccc1)Nc1ccc(S(=O)(=O)N2CCCCC2)cc1	16µM	.	.	?	.	?
C/C(=N\Nc1nncc2ccccc12)c1ccc(O)cc1	.	.	?	?	.	.
OC(CNCCc1ccc(C(F)(F)F)cc1)COc1ccc2ccccc2c1 (configuration not stated)	?	11.2µM	15.8µM	.	?	.
CCC(CC)C(=O)N(C)c1c(C)nc2c(OCc3cccc(Cl)c3)cccn12	21µM	/	/	/	.	12µM
C#CCOC(=O)Nc1ccc(OCC(F)(F)F)nc1	9.2µM	?	.	.	.	7.3µM
SMILES	DT40 TDP1 CPT	VP16 counter	RORgamma inh	ELG1 DNA repair	12-LOX inh	TDP1 cell noCPT
CC(C)C(=O)N1CCCN(S(C)(=O)=O)c2ccccc21	/	/	/	/	.	/
CCc1ccc2oc(=O)cc(CN3CCN(Cc4ccccc4)CC3)c2c1	?	.	.	.	.	20.6µM
O=c1[nH]c(/C=C\c2cccs2)nc(O)c1[N+](=O)[O-]	.	.	.	.	22.4µM	.
O=C(C1CC1)N(CCc1ccccc1)Cc1nc2ccccc2c(=O)[nH]1	?	.	?	?	.	.
COc1ccccc1CNC(=O)C1Cn2cccc2C(=O)N1Cc1cccnc1 (configuration not stated)	/	/	/	/	.	/
Cc1ccc(F)cc1CN1CCOc2cc([S+](=O)([O-])N(C)C)ccc2C1	/	/	/	/	.	/
N#Cc1ccc(-c2csc(NC(=O)/C=C/c3cccs3)n2)cc1	13µM	.	?	?	.	10.3µM
CCC(=O)Nc1cc(-c2nc3ccccc3o2)ccc1Cl	/	/	/	/	.	/
CCN(CC)c1ccc(C(=O)N/N=C/c2ccccc2OC(F)F)cc1	?	?	2.5µM	?	.	?
CC(=O)c1ccc(OCC(O)CN2CCN(CC(O)COc3ccc(C(C)=O)cc3)CC2)cc1 (configuration not stated)	.	.	?	.	.	.
C=CCSC1=Nc2cc(OC)c(OC)cc2C2=NC(=O)CN12	?	.	.	.	.	10.3µM
COCCn1c(C)cnc1CC1CCN(C(=O)CCC2CCCC2)CC1	/	/	/	/	.	/
N#C/C(=C(/O)c1ccc([N+](=O)[O-])o1)c1nc2ccccc2[nH]1	12µM	.	.	?	.	18µM
CCn1c(SC(C)C)nnc1-c1cc(-c2ccccc2)sc1N	?	7.1µM	6.3µM	?	.	16µM
COc1ccc(C(C)(O)c2nc(-c3csc4ccccc34)cs2)cc1 (configuration not stated)	2.9µM	/	/	/	.	4.6µM
C/C(=N\N=C(/C)c1cccc(N)c1)c1cccc(N)c1	.	/	/	/	.	.
O=S(=O)(NC(c1cccs1)C(Cl)(Cl)Cl)c1ccccc1 (configuration not stated)	/	/	/	/	.	/
COc1ccccc1C(=O)Nc1ccccc1SC(=O)c1ccccc1OC	2.59µM	?	?	?	.	2.59µM
O=C(N/N=C/c1cccc([N+](=O)[O-])c1)c1cc2c(ccc3ccccc32)o1	.	.	.	?	.	?
CCOC(=O)C1(Cc2cccc(OC)c2)CCCN(C(=O)CCN2CCCCO2)C1 (configuration not stated)	/	/	/	/	.	/
CCOc1cc(N2CCOCC2)c(OCC)cc1NC(=O)c1cc(C)cc(C)c1	13µM	.	.	?	.	11.6µM
CCOC(=O)c1c(-c2ccccc2)csc1NC(=O)CSc1nncs1	23µM	?	.	?	.	16µM
CCC(C(=O)NCc1ccc(C)cc1)c1ccccc1 (configuration not stated)	.	.	.	.	25µM	.
COc1cccc(NC(=O)Cn2cc(C(=O)c3ccc(C)cc3)c(=O)c3cc(OC)ccc32)c1	?	/	/	/	.	?
